# A number with no mark means an inactive call.
# Tested on: Caenorhabditis elegans L1 (N2)
# Test: survival and reproduction score of C. elegans L1 (0: 0-10 living worms, 1: 11-20, 2: 21-50, 3: >50, 4: overgrown) (score 0-4); higher = more worms, less nematicidal, active = 1 or less; extreme values may be limits of the assay
# Details: 60 µM; 6 days; temperature: 20 °C
# Experimental: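 DODA library (846 commercial 1,3,4- and 1,2,4-oxadiazole compounds plus commercial nematicide controls) screened at a single dose of 60 µM (0.6% DMSO) in 96-well plates, two biological replicates. Read-outs: C. elegans N2 L1 survival/reproduction score at day 6, 20 °C (0: 0-10 worms, 1: 11-20, 2: 21-50, 3: >50, 4: overgrown/starved). C. elegans daf-2 dauer, D. dipsaci and M. hapla J2 mobility at day 5, 20 °C, and P. penetrans mobility at day 5, 20 °C, each relative to DMSO controls. M. hapla egg hatching at day 12, 25 °C, relative to the mean of 8 DMSO wells on the same plate.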
row,SMILES,survival and reproduction score
1,COc1cccc(-c2noc(COc3ccccc3C)n2)c1,4
2,COc1ccc(-c2noc(COc3ccc(Cl)cc3Cl)n2)cc1,4
3,Cc1ccc(-c2noc(COc3ccccc3C)n2)cc1,4
4,CCCSc1nnc(-c2ccc(Cl)cc2Cl)o1,0 (active)
5,O=C(Nc1ccccc1-c1nc(-c2ccncc2)no1)c1ccccc1Cl,4
6,Cc1ccc(OCc2nc(-c3cccnc3)no2)cc1C,4
7,Brc1ccccc1-c1nc(-c2ccncc2)no1,0 (active)
8,Fc1ccc(OCc2nc(-c3ccccc3)no2)cc1,3.5
9,COC(=O)c1ccc(CSc2nnc(-c3ccc(OC)cc3)o2)cc1,4
10,COc1ccc(-c2nnc(SCc3c(Cl)cccc3Cl)o2)cc1,4
11,Brc1ccccc1-c1nc(-c2ccccc2)no1,0 (active)
12,O=C(CSc1nnc(-c2cccc(Cl)c2)o1)Nc1nccs1,4
13,COc1cccc(-c2noc(COc3ccc(C)cc3C)n2)c1,4
14,Cc1ccc(-c2nnc(SCC(=O)Nc3ccc(F)cc3)o2)cc1,4
15,O=C(CSc1nnc(-c2ccccc2Cl)o1)Nc1nccs1,4
16,CC(=O)Nc1ccc(NC(=O)c2ccccc2-c2nc(-c3cccc(C)c3)no2)cc1,4
17,CCOc1ccccc1-c1nc(-c2ccc(F)cc2)no1,4
18,O=C(Nc1ccccc1-c1nc(-c2cccnc2)no1)c1ccc(Cl)cc1,4
19,O=C(Nc1ccccc1-c1nc(-c2ccncc2)no1)c1cccc(Cl)c1,4
20,COc1ccc(-c2noc(COc3ccc(C(C)(C)C)cc3Br)n2)cc1,4

row,SMILES,survival and reproduction score
1,CCOc1nc(-c2ccc(C)cc2)ccc1-c1noc(-c2cccnc2)n1,4
2,Brc1ccc(-c2noc(COc3ccc4c(c3)OCO4)n2)cc1,4
3,CNC(=O)c1ccccc1-c1nc(-c2ccc(Cl)cc2)no1,4
4,CCOc1cc(-c2nc(-c3ccc(C)nc3OCC)no2)cc(OCC)c1OCC,4
5,CCc1ccc(C(=O)Nc2ccccc2-c2nc(-c3cccnc3)no2)cc1,4
6,COc1nc2ccc(C)cc2cc1-c1noc(-c2ccncc2)n1,4
7,Cc1cccc(-c2nnc(SCC(=O)NC(C)c3ccccc3)o2)c1 (stereo not given),4
8,Cc1ccccc1OCc1nc(-c2cccs2)no1,1 (active)
9,Brc1ccccc1-c1nc(-c2ccc3c(c2)OCO3)no1,4
10,O=C(c1ccccc1-c1nc(-c2ccc(F)cc2)no1)N1CCCC1,4
11,COc1ccc(-c2noc(-c3cccc(Cl)c3)n2)cc1,4
12,COc1ccc(-c2noc(COc3ccccc3C)n2)cc1,4
13,Clc1ccc(-c2nc(-c3cccnc3)no2)c(Cl)c1,2
14,COc1cccc(OCc2nc(-c3cccc(Br)c3)no2)c1,4
15,COc1ccc(-c2noc(COc3ccc(Cl)cc3)n2)cc1,4
16,COc1cccc(NC(=O)CSc2nnc(-c3ccc(Br)cc3)o2)c1,4
17,Fc1ccc(-c2noc(COc3ccccc3)n2)cc1,3.5
18,Brc1cccc(-c2nnc(SCc3ccccc3)o2)c1,4
19,COc1cccc(-c2noc(COc3cc(C)ccc3C)n2)c1,4
20,Cc1nc(CSc2nnc(-c3ccccc3)o2)cs1,4
